Several values for one entry are separate records, joined by “and”; a condition that tells them apart may be missing. Identical values can stand only once. Activity calls are given as the source filed them. Rule for the calls: active = hit-call score of the fitted dose curve at least 0.9, where 1 is the maximum; inactive = score below 0.9.

Read-out in the assay: Collagen III, COL3A1 (gene 1281)
The assay is described as follows: BSK_hDFCGF_CollagenIII: BioMAP Diversity Plus: hDFCGF Assay for Collagen III Biomarker Activity (AID 2283056). The following applies: primary human foreskin fibroblasts; actives raise or lower the signal. Here is the method: BSK_hDFCGF is a cell-based, multiplexed-readout assay that uses foreskin fibroblast, a human skin primary cell, with measurements taken at 24 hours after chemical dosing in a 96-well plate.BSK_hDFCGF_CollagenIII is an assay component measured in the BSK_hDFCGF assay. It measures Collagen antibody related to regulation of gene expression using ELISA technology.Data from the assay component BSK_hDFCGF_CollagenIII was analyzed into 1 assay endpoint. This assay endpoint, BSK_hDFCGF_CollagenIII, was analyzed with bidirectional fitting relative to DMSO as the negative control and baseline of activity. Using a type of binding reporter, gain or loss-of-signal activity can be used to understand changes in the signaling as they relate to the gene COL3A1. Furthermore, this assay endpoint can be referred to as a primary readout, because this assay has produced multiple assay endpoints where this one serves a signaling function. To generalize the intended target to other relatable targets, this assay endpoint is annotated to the cell adhesion molecules intended target family, where the subfamily is collagen.
The levels of cell surface (or secreted, indicated by the prefix "s") biomarker endpoints were measured by ELISA. Overt cytotoxicity to cells in confluent adherent cultures (all systems other than the BT system) was assessed by measuring total protein levels using sulforhodamine B (SRB) staining in parallel cultures at the time of biomarker measurements, indicated as SRB endpoints. For proliferation assays for adherent cell types, individual cell types are cultured at sub-confluence and relative cell numbers quantified by SRB staining at time points optimized for each system (48 h: 3C and CASM3C systems; 72 h: BT and HDF3CGF systems; 96 h: SAg system). SRB was performed by staining cells with 0.1% SRB after fixation with 10% TCA and reading wells at 560 nm.Viability and proliferation of PBMC (T cells) was quantified by Alamar Blue reduction for the SAg and BT systems. For PBMC viability (referred to as PBMC Cytotoxicity within the assay endpoint names), cells were plated (75,000/well in a 96-well plate) and then chemical samples added for 1 h before addition of activators, SEB and TSST-1 (20 ng/mL final concentration each). Cells were incubated for 90 h. Then, Alamar Blue (20 uL/well) (Invitrogen, Cat DAL1100) was added for 6 h, and the plates were read with a fluorescence microplate reader at 546/580 nm (excitation/emission). For PBMC proliferation, cells were plated and activated as above but incubated for only 16 h prior to addition of Alamar Blue. Plates were read after 6 h.
Consider `CN(C)[C@@H]1C(=O)C(C(N)=O)=C(O)[C@@]2(O)C(=O)C3=C(O)c4c(O)cccc4[C@@](C)(O)[C@H]3C[C@@H]12`, for which the result was inactive.

As for `N#CC(Br)Br`, the outcome was inactive.

With `Oc1ccccc1Cl`, the outcome was inactive.

As for `Clc1ccccc1Cl`, the outcome was inactive.

As for `CN(C)c1ccc(C(=O)c2ccc(N(C)C)cc2)cc1`, the outcome was inactive.

Consider `[Cl-].[Cl-].[Hg+2]`, for which the AC50 (commonly the concentration at which the activity in the assay is half-maximal) was 11.6 µM (active).

As to `O=[N+]([O-])c1ccc(Oc2ccc(Cl)cc2Cl)cc1`, the AC50 is 12.1 µM (active).

For `CCNS(=O)(=O)C(F)(F)C(F)(F)C(F)(F)C(F)(F)C(F)(F)C(F)(F)C(F)(F)C(F)(F)F`, the half-maximal activity concentration (AC50) was 5.82 µM (active) and 18.6 µM (active) and 22 µM (active).

With `CCCCCCCCn1sccc1=O`, the AC50 was 2.42 µM (active).

With `CC(C)(C)C(O)(CCc1ccc(Cl)cc1)Cn1cncn1` (stereo not given), the outcome was inactive.

As to `Brc1ccc(Oc2ccccc2)cc1`, the outcome was inactive.

As to `CC(C)(C)OOC(C)(C)CCC(C)(C)OOC(C)(C)C`, the result was inactive.

Regarding `Cc1cccc(N)c1N`, the outcome was inactive.

`Cc1ccc(N)cc1`: the outcome was inactive.

With `Cc1cc(N=Nc2ccccc2C)ccc1N`, the AC50 was 20 µM (active).

Regarding `CCCSC(=O)N(CCC)CCC`, the outcome was inactive.

Take `CO[C@@H]1[C@H](OC(=O)NC(=O)CCl)CC[C@]2(CO2)[C@H]1[C@@]1(C)O[C@@H]1CC=C(C)C`: the AC50 was 2.63 µM (active).

In the case of `O=C1CCCO1`, the result was inactive.

With `[As]#[In]`, the result was inactive.

With `N#CC(Br)(Br)C(N)=O`, the outcome was inactive.

Turning to `ClC1=C(Cl)C2(Cl)C3C(Cl)C=CC3C1(Cl)C2(Cl)Cl` (stereo not given), the AC50 was 6.97 µM (active).

As to `CCCCCCCCCCCCCN1CC(C)OC(C)C1` (stereo not given), the outcome was inactive.

`C[N+](C)(C)CC1CO1` (stereo not given): the outcome was inactive.

In the case of `ClCCOCCCl`, the result was inactive.

`CCCCOC(=O)c1ccccc1C(=O)OCc1ccccc1`: the AC50 is 13 µM (active).

`Cc1ccc(N=C=O)cc1N=C=O`: the result was inactive.

On to `Clc1ccc(Cl)c(Cl)c1`, for which the outcome was inactive.

In the case of `Nc1ccc(N=Nc2ccccc2)cc1`, the AC50 is 20 µM (active).

Take `Nc1ccc(Cl)cc1N`: the result was inactive.

On to `c1ccc2c(c1)-c1cccc3cccc-2c13`, for which the AC50 is 16.4 µM (active).

Take `CNC(=O)Oc1cccc2c1OC(C)(C)C2`: the result was inactive.

For `c1ccc(NNc2ccccc2)cc1`, the outcome was inactive.

Turning to `c1ccc2c(c1)oc1ccccc12`, the result was inactive.

For the compound `CS(=O)(=O)NC(=O)c1cc(Oc2ccc(C(F)(F)F)cc2Cl)ccc1[N+](=O)[O-]`, the outcome was inactive.

In the case of `OCCCBr`, the result was inactive.

Take `Clc1ccc(C(c2ccc(Cl)cc2)C(Cl)Cl)cc1`: the AC50 was 5.06 µM (active).

`CCCCCOC(=O)c1ccccc1C(=O)OCCCCC`: the AC50 was 3.97 µM (active).

In the case of `c1ccc(C2CO2)cc1` (stereo not given), the outcome was inactive.

For `Cc1ccc([N+](=O)[O-])cc1`, the result was inactive.

As for `Nc1ccc(Cc2ccc(N)cc2)cc1`, the result was inactive.
